From ChEMBL document CHEMBL4513135, “CO-ADD screening of IQOG CSIS (Spain) compounds”
Several values for one entry are separate records, joined by “and”; a condition that tells them apart may be missing. Equal entries are not always repeated. Entries with a potency or affinity are not part of this list.

What was measured:
Staphylococcus aureus = conditions: Concentration 32 ug.mL-1, ASSAY_TEST Inhibition of Bacterial Growth, detection method Absorption (OD600), MEDIA CAMHB, plate type 384well, NBS, CORNING #3640, time 18 hr
Escherichia coli = conditions: Concentration 32 ug.mL-1, ASSAY_TEST Inhibition of Bacterial Growth, detection method Absorption (OD600), MEDIA CAMHB, plate type 384well, NBS, CORNING #3640, time 18 hr

| SMILES | Inhibition (Staphylococcus aureus) | Inhibition (Escherichia coli) | Inhibition (Staphylococcus aureus; 32 ug/mL) | Inhibition (Escherichia coli; 32 ug/mL) |
| --- | --- | --- | --- | --- |
| CN(C)c1nc(N)c(C#N)c(-c2ccccc2)c1C#N | 7.52% | 0.57% | – | – |
| COc1ccc(C2c3ccc4ccccc4c3OC(=NBr)C2(Br)C#N)cc1OC (stereo not drawn) | 21.78% | -14.95% | – | – |
| CN(C)c1nc(N)c(C#N)cc1C#N.Cl | – | – | -10.37% and 5.36% | -3.96% and -19.68% |
| Cc1nc(Nc2ccccc2)c2cnn(-c3ccccc3)c2n1 | 6.87% | 6.44% | – | – |
| Cl.ClCCCN1CCCC1 | 23.18% | 5.15% | – | – |
| CCOc1nc2nc3c(c(N)c2cc1C#N)CCCC3 | -2.29% | -2.83% | – | – |
| Cl.OCC1CCN(Cc2ccccc2)CC1 | 26.15% | 15.91% | – | – |
| O=C(COc1ccc2ccccc2c1)NNCc1c[nH]c2ccccc12 | 3.31% | 7.68% | – | – |
| NNC(=O)CCc1c[nH]c2ccccc12 | 1.93% | 6.66% | – | – |
| COc1ccc2cc(C3C4=C(CC(C)(C)CC4=O)Oc4nc5c(c(N)c43)CCCC5)c(Cl)nc2c1 (stereo not drawn) | 25.96% | 20.91% | – | – |
| Nc1nc(N)c(C=O)c(-c2ccccc2)c1C=O | 3.38% | 16.24% | – | – |
| COc1ccc(C=C2N=C(c3ccccc3)OC2=O)cc1 | 12.56% | 14.02% | – | – |
| Cn1c(C(=O)O)cc2ccccc21 | 7.02% | 5.49% | – | – |
| O=C(N/N=C/Cc1ccccc1)c1cc2ccccc2n1Cc1ccccc1 | 8.78% | 7.44% | – | – |
| O=C(N[C@H]1CC[C@H](O)CC1)c1ccccc1 | 23.34% | -10.8% | – | – |
| CC(=O)/C=C/C1CCN(Cc2ccccc2)CC1 | 28.47% | -12.86% | – | – |
| N#CC1=C(Cl)Oc2c(ccc3ccccc23)C1c1cccc([N+](=O)[O-])c1 (stereo not drawn) | 9.83% | -16.88% | – | – |
| N#Cc1c(N)nc(NCCCCC2CCN(Cc3ccccc3)CC2)c(C#N)c1-c1ccccc1 | 9.74% | -1.09% | – | – |
| N#Cc1c(Cl)nc(N2CCCCC2)c(C#N)c1-c1ccccc1 | -12.16% | 17.72% | – | – |
| N#Cc1c(N)nc(NCCC2CCN(Cc3ccccc3)CC2)c(C#N)c1-c1ccccc1 | 34.16% | -9% | – | – |

| SMILES | Inhibition (Staphylococcus aureus) | Inhibition (Escherichia coli) | Inhibition (Staphylococcus aureus; 32 ug/mL) | Inhibition (Escherichia coli; 32 ug/mL) |
| --- | --- | --- | --- | --- |
| CCOC(=O)C1=C(C)OC(N)=C(C#N)C1c1ccncc1 (stereo not drawn) | 26.79% | -33.19% | – | – |
| COc1ccc(-c2cc(-c3cc4ccc(OC)cc4nc3Cl)cc(=O)[nH]2)cc1 | 18.65% | -13.67% | – | – |
| CC#CCN(Cc1ccccc1)c1nc(N)c(C#N)cc1C#N | 14.89% | -4.77% | – | – |
| N#Cc1c(N)nc(Cl)c(C#N)c1-c1ccccc1 | 17.3% | 12.56% | – | – |
| Br.C#CCNCc1ccccc1 | 25.93% | 20.8% | – | – |
| Cc1nc(NCc2ccccc2)c2cnn(-c3ccccc3)c2n1 | 7.38% | 5.64% | – | – |
| CNC(=O)c1cc2cc(OC)ccc2[nH]1 | 5.66% | -0.98% | – | – |
| CSC1=NC(=Cc2cn(C)c3ccccc23)C(=O)N1C | 3.9% | -1.24% | – | – |
| C#CCNc1ncccn1 | 40.44% | -0.02% | – | – |
| Cc1nn(-c2ccccc2)c2nc(C)n3nc(-c4ccccc4)nc3c12 | 16.28% | 8.31% | – | – |
| CCC(CC)NNC(=O)c1cc2ccccc2n1C | 11.92% | 13.68% | – | – |
| NNC(=O)Cc1c[nH]c2ccccc12 | 10.37% | 13.76% | – | – |
| COc1ccc(-c2cc(-c3ccccc3)c(C#N)c(N)n2)cc1 | 10.32% | -23.38% | – | – |
| c1ccc(COc2ccc3[nH]ccc3c2)cc1 | 4.67% | 3.23% | – | – |
| CC(=O)Nc1nn(C)c2nc3nc4c(c(N)c3cc12)CCCC4 | – | – | 26.15% and 21.32% | -7.37% and -4.67% |
| CCOC(=O)C1=C(C)Nc2nc3c(c(N)c2C1c1ccc([N+](=O)[O-])cc1)CCCC3.Cl (stereo not drawn) | 34.25% | -22.43% | – | – |
| C#CCNc1nc(NCCCC2CCN(Cc3ccccc3)CC2)c(C#N)cc1C#N.Cl | -16.88% | -13.89% | – | – |
| N#Cc1cc2c(N)n[nH]c2nc1N | 14.97% | 10.46% | – | – |
| N#Cc1c(N)nc2c(c1-c1ccccc1)CN(Cc1ccccc1)CC2 | 12.81% | 10.61% | – | – |
